# Reference: PubChem BioAssay AID2284114 (EPA ToxCast)
# The source made the active and inactive calls. How the source made its calls: active means hit-call score of the fitted dose curve at least 0.9, where 1 is the maximum; inactive means score below 0.9.
# Biological target: human MSK1 (RPS6KA5) AGC Kinase, RPS6KA5 (gene 9252) (UniProt O75582)
# Assay: ERF_FR_ENZ_hMSK1: Eurofins (ERF) Enzymatic Radiometric [Km ATP] KinaseProfiler LeadHunter Assay for human MSK1 (RPS6KA5) AGC Kinase
# Protocol: ERF_FR_ENZ_hMSK1 is a biochemical, single-readout assay that uses extracted gene-proteins in a cell-free assay. Measurements were taken 0.16 hour after chemical dosing in a 96-well plate. See MSK1 Human AGC Kinase Enzymatic Radiometric Assay [Km ATP], Cerep.ERF_FR_ENZ_hMSK1 is an assay component calculated from the ERF_FR_ENZ_hMSK1 assay. It is designed to measure enzyme activity using a type of enzyme reporter as detected by scintillation counting with radiometry technology.Data from the assay component ERF_FR_ENZ_hMSK1 was analyzed at the assay endpoint, ERF_FR_ENZ_hMSK1, in the positive analysis fitting direction relative to DMSO as the negative control and baseline of activity. Using a type of enzyme reporter, loss-of-signal activity can be used to understand changes in enzymatic activity as they relate to gene MSK1. To generalize the intended target to other relatable targets, this assay endpoint is annotated to the kinase intended target family, where the subfamily is serine/threonine kinase.
# MSK1 (h) is incubated with 8 mM MOPS pH 7.0, 0.2 mM EDTA, 30 uM […], 10 mM MgAcetate and [g- 33P]-ATP (specific activity and concentration as required). The reaction is initiated by the addition of the Mg/ATP mix. After incubation for 40 minutes at room temperature, the reaction is stopped by the addition of phosphoric acid to a concentration of 0.5%. […]
# human MSK1 (RPS6KA5) AGC Kinase, RPS6KA5 (gene 9252), sequence (O75582 whole entry, looked up): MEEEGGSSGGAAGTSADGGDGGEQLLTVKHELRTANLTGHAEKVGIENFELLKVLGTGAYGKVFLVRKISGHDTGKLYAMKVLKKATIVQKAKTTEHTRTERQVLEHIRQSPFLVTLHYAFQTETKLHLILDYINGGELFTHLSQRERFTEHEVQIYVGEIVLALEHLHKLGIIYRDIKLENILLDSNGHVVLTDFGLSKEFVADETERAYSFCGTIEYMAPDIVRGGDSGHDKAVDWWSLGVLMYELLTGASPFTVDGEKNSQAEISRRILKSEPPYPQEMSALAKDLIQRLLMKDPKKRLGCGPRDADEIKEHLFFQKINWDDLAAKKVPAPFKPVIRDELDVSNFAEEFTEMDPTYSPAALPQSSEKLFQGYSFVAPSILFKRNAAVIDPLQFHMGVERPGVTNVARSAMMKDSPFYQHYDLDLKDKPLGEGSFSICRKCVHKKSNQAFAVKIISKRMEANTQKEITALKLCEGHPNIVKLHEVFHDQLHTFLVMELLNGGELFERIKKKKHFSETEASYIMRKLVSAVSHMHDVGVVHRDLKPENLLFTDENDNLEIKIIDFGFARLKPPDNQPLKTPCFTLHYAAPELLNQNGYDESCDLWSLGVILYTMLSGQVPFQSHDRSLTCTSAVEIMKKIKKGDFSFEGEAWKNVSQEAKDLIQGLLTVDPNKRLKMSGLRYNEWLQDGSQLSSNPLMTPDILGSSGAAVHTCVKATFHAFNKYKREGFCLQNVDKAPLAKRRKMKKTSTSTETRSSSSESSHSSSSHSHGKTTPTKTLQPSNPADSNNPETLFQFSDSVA
row,Compound,AC50
1,COc1cc(CCC(=O)CC(=O)CCc2ccc(O)c(OC)c2)ccc1O,2.12 µM (active)
2,O=C(/C=C/c1ccc(O)cc1)CC(=O)/C=C/c1ccc(O)cc1,5 µM (active)
